Screens (PubChem BioAssay)
G9a inh: qHTS Assay for Inhibitors of Histone Lysine Methyltransferase G9a; G9a H3K9 monomethylation, AlphaScreen, 2 h; AID 504332, 2011; 350,000 tested, 8.8% active; Potency, µM (series often up to 102 µM), for inactives: at the top dose activity, negative = inhibition, hits mostly inhibitors; Histone-lysine N-methyltransferase EHMT2 (Homo sapiens), Q96KQ7; further: on the % scale 0 is the no-effect control and ±100 the full control effect; nearly all actives have a fitted effect of over 75% in size
Target sequence (Q96KQ7 913-1193 limits assumed): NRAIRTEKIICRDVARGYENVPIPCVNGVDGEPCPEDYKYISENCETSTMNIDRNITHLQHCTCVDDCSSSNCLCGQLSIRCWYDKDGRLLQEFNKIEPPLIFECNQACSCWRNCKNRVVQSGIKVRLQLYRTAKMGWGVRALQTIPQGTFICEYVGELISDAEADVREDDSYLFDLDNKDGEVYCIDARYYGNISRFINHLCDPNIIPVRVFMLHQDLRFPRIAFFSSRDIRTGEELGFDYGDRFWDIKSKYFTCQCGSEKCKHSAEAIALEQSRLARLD
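Step 1: enzyme (final 20 nM) with compound, 15 min RT. Step 2: substrate peptide 500 nM and SAM 20 uM, 2 h RT. Step 3: anti-H3K9me1 antibody and AlphaScreen beads, 10 min, then plate read.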
JMJD2A Tudor inh: qHTS Assay for Inhibitors of JMJD2A-Tudor Domain | Lysine-specific demethylase 4A (Homo sapiens), O75164 | AlphaScreen JMJD2A-Tudor / H3K4me3 peptide binding | Potency, µM (top dose mostly 114 µM), for the others: at the top dose activity change, negative = inhibition, usual class: inhibitors | 390,000 tested, 4.4% active | AID 504339, 2011; further: on the % scale 0 is the no-effect control and ±100 the full control effect; nearly all actives have a fitted effect of over 50% in size
GLS inh: qHTS for Inhibitors of Glutaminase (GLS) | Glutaminase kidney isoform, mitochondrial (Homo sapiens), O94925 | GLS enzymatic activity, qHTS titration | Potency, µM (series often up to 45.5 µM), for inactives: at the highest dose activity change, negative = inhibition, hits mostly inhibitors | 410,000 tested, 0.21% active | AID 624170, 2012; further: on the % scale 0 is the no-effect control and ±100 the full control effect
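Read-out is an Amplex red fluorescence increase coupled through glutamate oxidase and HRP, measured before and after 30 min room-temperature incubation. hKGA is in 45 mM KH2PO4 (pH 8.2) with 0.02% Tween-20; glutamine added as 1mM solution.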
BAZ2B inh: qHTS Assay for Inhibitors of BAZ2B. AlphaScreen BAZ2B-H3K14Ac peptide displacement. AID 504333, 2011. 360,000 tested, 4.4% active. Potency, µM (titrated, usually from 114 µM), for the others: at the top dose activity change, negative = inhibition, most hits filed as inhibitors; further: on the % scale 0 is the no-effect control and ±100 the full control effect; nearly all actives have a fitted effect of over 60% in size
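AlphaScreen displacement: compounds (up to 110uM) incubated 30 min at room temperature with a preformed 50 nM BAZ2B/50 nM biotinylated H3K14Ac peptide complex in PBS pH 7.4 with Tween-20. Donor and acceptor beads at 10 ug/mL final added, 20 min light-protected before reading.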
HP1b binding inh: HTS for Inhibitors of HP1-beta Chromodomain Interactions with Methylated Histone Tails; Potency, µM (top dose mostly 114 µM), inactives show at the highest dose activity change, negative = inhibition, actives largely listed as inhibitors; Chromobox protein homolog 1 (Homo sapiens), P83916; 390,000 tested, 0.56% active; AlphaScreen HP1-beta / biotin-H3K9me3 peptide binding; further: nearly all actives have a fitted effect of over 70% in size
Target sequence (P83916 whole entry, looked up): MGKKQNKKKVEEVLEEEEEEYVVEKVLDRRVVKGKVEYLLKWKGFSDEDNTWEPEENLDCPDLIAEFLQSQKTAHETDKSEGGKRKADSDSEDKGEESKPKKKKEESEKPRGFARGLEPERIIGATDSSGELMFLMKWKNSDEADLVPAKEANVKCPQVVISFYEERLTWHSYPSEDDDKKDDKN
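HP1-beta protein (50 nM final) preincubated 30 min at room temperature with biotinylated H3(1-18)K9me3 peptide (50 nM) in PBS pH 7.4, 0.01% Tween-20, then compound added for 30 min. AlphaScreen streptavidin donor/nickel chelate acceptor beads (10 ug/mL final), 30 min dark, luminescence read.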
Starred values were filed as active, the others as inactive; ? = inconclusive; · = no result given; [ ] = another dose, or the depositor's remark. In the library only some 10% were active in any assay of this set; here they are far more common. The call rests on the fitted dose curve; in most records, active means well fitted curve in the direction sought with a large enough effect; inconclusive means small, poorly fitted or top-dose-only effect, or another doubt; inactive means no such curve, though single readings can be large; an effect the other way counts as inactive or inconclusive. Potency means the concentration at half of the fitted maximal effect.

SMILES | G9a inh | JMJD2A Tudor inh | GLS inh | BAZ2B inh | HP1b binding inh
Cc1[nH]c(=S)[nH]c(=O)c1Cc1ccccc1 | 50µM* | -23% | ? | 2% | 36%
CCCCc1c(C)nc2ccccc2c1SCCC(=O)O | 50µM* | -16% | -7% | ? | 20%
CC(C)C(=O)Nc1nnc2n1CCS2 | ? | 32µM* | -10% | 2% | 3%[57 µM]
COC(=O)c1ccc2c(=O)n(CCCCCC(=O)NC(C)C)c(=O)[nH]c2c1 | 5% | -11% | -4% | -4% | 16%
CC(C)NC(=O)C(=O)NNC(=O)CCc1ccccc1 | ? | 14µM* | 2% | -39% | 20%
O=C(Nc1ncc(Cc2ccccc2)s1)C1CCN(C(=O)c2ccco2)CC1 | · | -20% | · | · | 30%
O=C(O)CCC(=O)c1cccc2ccccc12 | 15%[59 µM] | -12% | 2% | 9% | 31%
CCOC(=O)CNC(=O)C1CCN(S(=O)(=O)c2ccc(-c3nn[nH]n3)cc2)CC1 | ? | -3% | -5% | -33% | 19%
O=C1c2cc(S(=O)(=O)N3CCOCC3)ccc2-c2ccc(S(=O)(=O)N3CCOCC3)cc21 | · | -26% | · | · | 28%
N#CCCN1CCN(S(=O)(=O)c2ccc(S(=O)(=O)N3CCCCCC3)cc2)CC1 | -13%[59 µM] | 0% | 2% | 8% | 39%
C/C(=N\Nc1ccc(C(=O)O)cc1)c1ccc(Br)cc1 | · | 71µM* | -18% | 50µM* | ?
COc1ccc2c(c1)CC(C(=O)Nc1cc(Cl)ccc1C)CO2 (stereo not given) | 3%[59 µM] | 4% | -16% | 3% | 32%[57 µM]
O=C(CNC(=O)c1cccs1)Nc1ccc(N2CCOCC2)cc1 | 4%[59 µM] | -12% | 30% | 3% | 19%
COC(=O)c1ccc(-n2c(/C=C/c3cc(OC)c(OC)c(OC)c3)nc3cc(Cl)ccc3c2=O)cc1 | 8%[59 µM] | -2% | -3% | 2% | 61%
CCOc1ccc(C(=O)N/N=C(/C)C2C(=O)c3ccccc3C2=O)cc1 | 13%[59 µM] | 35µM* | 8% | 1% | 22%
CS(=O)(=O)N1CCN(Cc2ccc(C(F)(F)F)cc2)CC1 | 3.2µM* | 1.6µM* | 5% | ? | ?
COc1ccc(OC)c2[nH]c(C(=O)N3CCC(C(=O)O)CC3)cc12 | -2% | -8% | 19% | 1% | 33%
CCOC(=O)NC(NC(=S)Nc1ccc(OCC)cc1)C(Cl)(Cl)Cl (stereo not given) | 25%[59 µM] | -6% | 4% | 1% | -8%
Cc1ccc(NC(=O)CNCCCN2CCOCC2)cc1S(=O)(=O)N1CCCCC1 | 14µM* | 18µM* | 1% | 50µM* | ?
CC(=O)c1ccc(OCC(O)CN2CCN(Cc3ccc4c(c3)OCO4)CC2)cc1 (stereo not given) | ? | 63µM* | 2% | -10% | 48%
COc1cc(C(=O)N2C(=O)CCC2=O)cc(OC)c1OC | 35µM* | -13% | -26% | ? | 64%
CCCCOc1ccc(S(=O)(=O)NC(=O)C2(C)CCN2C(=O)Cc2cccs2)cc1 (stereo not given) | · | · | 3% | · | ·
Cc1ccc(C)c(S(=O)(=O)N2CCCOC2CNC(=O)C(=O)NCc2ccc3c(c2)OCO3)c1 (stereo not given) | · | -15% | 0% | -14% | 9%
Cc1ccc(-c2cc(C(=O)Nc3c(C(=O)c4ccc(C)c(F)c4)oc4ccccc34)no2)cc1 | 2%[59 µM] | 0% | -16% | -15% | 45%
Cc1oc2ccc(O)c(CN(C)Cc3ccccc3)c2c1C(=O)Nc1cccc(Cl)c1C | -1%[59 µM] | -10% | 7% | -5% | 16%
SMILES | G9a inh | JMJD2A Tudor inh | GLS inh | BAZ2B inh | HP1b binding inh
Cc1cc(NS(=O)(=O)c2ccc(Nc3nc(-c4ccc(O)cc4)cs3)cc2)no1 | 50µM* | ? | -3% | ? | -20%
COc1cc(NC(=O)CN2CCN(c3ccccc3O)CC2)c(C)cc1[N+](=O)[O-] | 10µM* | -16% | -5% | -8% | 15%
C=CCn1c(Cc2ccccc2)nnc1SCc1nc2ccccc2c(=O)[nH]1 | 50µM* | -4% | -1% | 3% | 55%
O=C(CSc1nnc(Cc2cccs2)n1-c1ccc(Cl)cc1)NCc1ccc2c(c1)OCO2 | 50µM* | -18% | -7% | -37% | 41%
Cn1c(SCC(=O)NC2CCCC2)nnc1-c1ccccn1 | · | -3% | 0% | ? | 35%
CCn1cc([N+](=O)[O-])c(C(=O)N2N=C(c3ccc(O)c(OC)c3)CC2c2ccccc2O)n1 (stereo not given) | 40µM* | -28% | 25% | -6% | -21%
COCCN1C(=O)COc2ccccc2C1C(=O)Nc1c(C)cccc1C (stereo not given) | · | · | -7% | · | ·
O=C(CC1C(=O)NCCN1Cc1cccc(Oc2ccccc2)c1)NCCc1cnccn1 (stereo not given) | · | -25% | 3% | -10% | 42%
CC(C)c1ccc(NC2(C#N)C(=O)Nc3ccccc32)cc1 (stereo not given) | 71µM* | ? | 3% | ? | 11%
Cc1ccc(OCc2n[nH]c(=S)n2-c2ccccc2)cc1C | · | -17% | -6% | -10% | 9%
[O-]c1c[n+](-c2ccc(-[n+]3cc([O-])on3)cc2)no1 | -123%[59 µM] | ? | 22% | 50µM* | ?
Cc1ccc(CN2CCN(C3CCN(S(=O)(=O)N(C)C)CC3)C(=O)C2=O)cc1 | -9%[59 µM] | -13% | 5% | -6% | 18%
O=C(c1cccc(C(=O)N2CCN(c3ncccn3)CC2)c1)N1CCN(c2ncccn2)CC1 | 19% | -9% | -2% | 11% | 22%
COc1cccc(NC(=O)CCC2CCN(C(=O)c3scnc3C)CC2)c1 | 27% | -12% | 0% | -6% | 18%
O=C(O)CNC(=O)CC1S/C(=N/N=C2\CSC(=O)N2)NC1=O (stereo not given) | -27% | 7.1µM* | 41% | 6.3µM* | 58%
CCC(=O)N1c2ccc(S(=O)(=O)CCC(=O)Nc3ccc(OC)cc3OC)cc2CC1C (stereo not given) | 40µM* | ? | 2% | -27% | 25%[57 µM]
O=C(CN1CCCCCC1)N/N=C/c1cccc(Cl)c1Cl | ? | 10µM* | 14% | 56µM* | ?
S=c1sscc1-c1ccccc1 | · | 32µM* | 1% | · | 20µM*
COc1ccc2c(c1)c(/C=N/Nc1ccc(C(=O)O)cc1)c(C)n2C | 8.9µM* | ? | 50% | ? | -4%[57 µM]
O=C(NCc1ccc(Cl)cc1)c1ccc(NC(=O)N2CC3CCCN3c3ccccc32)cc1 (stereo not given) | 10µM* | -23% | 30% | -38% | 3%
O=C(O)c1cccc(Nc2nc(-c3ccccc3)nc3ccccc23)c1 | 56µM* | -13% | -13% | ? | 16%
